The whole screen tested about 340,000 compounds, of which about 1,000 (0.29%) were called active.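 The calls were made as follows: active = fluorescence-ratio B-score plate-corrected deviation score at least 3 library SD below zero, with starting fluorescence score within 5 deviations; inactive = the rest.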 What follows is part of a selection rich in actives, with near analogues and random picks from the rest.
Molecular target: Anoctamin-1 (Mus musculus) (UniProt Q8BHY3)
Assay: TMEM16A chloride channel activators or potentiators, primary screen, cell-based, HTS (AID 623877);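 as to B-score: channel opened by trigger with iodide after compound preincubation; score built on the fluorescence ratio of max minus min over baseline; more negative score means more quench and so TMEM16A activation or potentiation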
Conditions: HEK293 TMEM16A/YFP-H148Q/I152L, iodide quench fluorescence, at 10 µM; active compounds read low

Chain of Anoctamin-1 (Mus musculus) (Q8BHY3 whole entry, looked up): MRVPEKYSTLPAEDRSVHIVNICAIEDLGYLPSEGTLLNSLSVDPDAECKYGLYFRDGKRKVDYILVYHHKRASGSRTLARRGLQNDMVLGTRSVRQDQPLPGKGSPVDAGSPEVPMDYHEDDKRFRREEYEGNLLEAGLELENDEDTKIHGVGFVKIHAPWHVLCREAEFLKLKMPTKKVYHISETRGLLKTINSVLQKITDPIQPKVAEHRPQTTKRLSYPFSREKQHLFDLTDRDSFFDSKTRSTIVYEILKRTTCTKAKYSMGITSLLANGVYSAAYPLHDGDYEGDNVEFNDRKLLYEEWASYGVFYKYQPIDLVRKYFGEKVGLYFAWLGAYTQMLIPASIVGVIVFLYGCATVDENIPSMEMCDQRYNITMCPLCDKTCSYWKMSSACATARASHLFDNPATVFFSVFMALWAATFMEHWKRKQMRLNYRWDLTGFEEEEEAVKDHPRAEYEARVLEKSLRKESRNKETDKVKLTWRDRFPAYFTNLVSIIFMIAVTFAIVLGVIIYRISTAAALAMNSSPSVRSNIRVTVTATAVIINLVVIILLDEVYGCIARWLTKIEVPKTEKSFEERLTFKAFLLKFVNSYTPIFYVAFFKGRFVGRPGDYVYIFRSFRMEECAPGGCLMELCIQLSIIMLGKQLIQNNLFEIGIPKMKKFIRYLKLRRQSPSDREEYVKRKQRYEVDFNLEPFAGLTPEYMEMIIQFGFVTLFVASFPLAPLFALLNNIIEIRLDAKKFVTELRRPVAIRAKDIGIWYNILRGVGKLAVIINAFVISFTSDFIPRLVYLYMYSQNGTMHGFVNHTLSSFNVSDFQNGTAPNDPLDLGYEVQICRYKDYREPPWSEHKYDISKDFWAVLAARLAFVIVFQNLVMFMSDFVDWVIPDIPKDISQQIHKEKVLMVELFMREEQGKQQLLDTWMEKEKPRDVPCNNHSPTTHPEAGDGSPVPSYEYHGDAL

Structure (SMILES)	B-score
CCn1ccnc1CN(C)Cc1nc(-c2ccc3c(c2)OCO3)no1	inactive
Cc1ccc2c(c1)-c1c(ssc1=S)C(C)(C)N2C(=O)CN1C(=O)c2ccccc2C1=O	inactive
C#CCOCCOCCOCCNc1nc(N2CCN(C(=O)Cn3cc(CCO)nn3)CC2)nc(N2CCN(C(=O)[C@H](CCCCN)n3cc(CCCC)nn3)CC2)n1	inactive
CCc1nnc(NC(=O)CSc2nc(SC)ns2)s1	inactive
Cc1nc(SCC(=O)NC2CCCC2)[nH]c(=O)c1C	inactive
O=C(CSc1ccccn1)N1CCN(S(=O)(=O)c2ccc(Cl)cc2)CC1	inactive
O=C(Nc1cccc([N+](=O)[O-])c1)Nn1cnnc1	inactive
CN(c1ccc(OCC(=O)OCC(=O)Nc2cccc([N+](=O)[O-])c2)cc1)S(=O)(=O)c1ccc(F)cc1	inactive
Cc1cc2c(cc1C)N(C(=O)CN1C(=O)c3ccccc3C1=O)C(C)(C)c1ssc(=S)c1-2	-9.51 (active)
COc1ccc(C(=O)OCC(=O)NCC2CCCCC2)cc1S(=O)(=O)N1CCCc2ccccc21	inactive
COc1cccc(C(=O)N2CCC(n3nccc3NC(=O)C3CCOC3)CC2)c1 (stereo unspecified)	inactive
CN(CCC(=O)Nc1cc(S(=O)(=O)N(C)C)ccc1Cl)CC(=O)Nc1ccc(F)cc1	inactive
COC1=C/C(=C/c2c(N)n3nc(CC(=O)N4CCOCC4)sc3nc2=O)C=CC1=O	-12.3 (active)
CC(C)CCN1CCN(C/C=C/c2ccco2)CC1CCO (stereo unspecified)	-7.6 (active)
CSc1ccc(CNCCN2CCOCC2)cc1	-9.5 (active)
CC(=O)Nc1ccc(C(=O)Nc2cc(S(=O)(=O)N3CCOCC3)ccc2N2CCOCC2)cc1	inactive
CCN1CCN(C(=O)C2CCCN(S(=O)(=O)c3ccc(OC)c(OC)c3)C2)CC1 (stereo unspecified)	inactive
C#CCOCCOCCOCCNc1nc(N2CCN(C(=O)Cn3cc(CCO)nn3)CC2)nc(N2CCN(C(=O)Cn3cc(CCCN=C(N)N)nn3)CC2)n1	inactive
Oc1c(Cl)cc(Cl)c(Cl)c1Cc1c(O)c(Cl)cc(Cl)c1Cl	-5.49 (active)
CC(Sc1nnnn1C1CCCCC1)C(=O)O (stereo unspecified)	inactive
Cc1cc(C)cc(NC(=O)CN2C(=O)c3ccccc3C2=O)c1	inactive

Structure (SMILES)	B-score
NS(=O)(=O)c1ccc(NC(=O)COC(=O)c2c3c(nc4ccccc24)/C(=C\c2ccc4c(c2)OCO4)CCC3)cc1	inactive
CN(C)S(=O)(=O)c1ccc(N2CCCC2)c(C(=O)NCc2ccccc2)c1	inactive
CCCC(C)n1[nH]c(=O)c2c(C)cc(C)nc21 (stereo unspecified)	inactive
COc1ccc(C(=O)OCC(=O)NCCCc2ccccc2)cc1OC	inactive
C=CCC1=C/C(=C\c2c(N)n3nc(CC(=O)N4CCOCC4)sc3nc2=O)C=C(OC)C1=O	inactive
Cc1noc(C)c1S(=O)(=O)NCCc1ccc(S(N)(=O)=O)cc1	inactive
COc1ccc(C(CCN(Cc2ccc(OC)c(OC)c2)C(=O)CCl)c2ccccc2)cc1 (stereo unspecified)	inactive
O=C(CN1CCCSc2ccccc21)N1CCN(S(=O)(=O)c2cccc(F)c2)CC1	-45.3 (active)
O=C(CN1CCN(Cc2ccc(F)cc2Cl)C1=O)NCc1cccs1	inactive
Cc1ccc(-c2csc(C(C#N)=C(O)CN3CCN(C(=O)c4ccco4)CC3)n2)cc1	inactive
COc1ccc(C(=O)N(C)Cc2ccc(OC)c(OC)c2OC)cc1S(=O)(=O)N1CCOCC1	inactive
C#CCOCCOCCOCCNc1nc(N2CCN(C(=O)C(Cc3ccc(O)cc3)n3cc(C(N)CC(C)C)nn3)CC2)nc(N2CCN(C(=O)C(Cc3ccc(O)cc3)n3cc(C(N)C(C)CC)nn3)CC2)n1 (stereo unspecified)	inactive
CC(=O)Nc1ccc(S(=O)(=O)NC(C)C(=O)OCC(=O)NC2CCCC2)cc1 (stereo unspecified)	inactive
CCOc1ccccc1-n1c(SCC(=O)NCc2ccco2)nnc1-c1ccncc1	inactive
Nc1ccc2[nH]c(=S)sc2c1	inactive
COc1ccc(COC(=O)NC(C(=O)O)c2ccccc2)cc1 (stereo unspecified)	-15.7 (active)
O=C(c1ccc(Cl)c(S(=O)(=O)N2CCCCCC2)c1)N1CCN(c2ccc(O)cc2)CC1	-41.2 (active)
O=C(NCc1ccco1)C1CCCN(S(=O)(=O)c2cnc[nH]2)C1 (stereo unspecified)	-16.8 (active)
COC(=O)c1ccc(C(NC(=O)OCc2ccccc2)/C(F)=C/[C@@H](C)C(=O)O)cc1 (stereo partly specified)	inactive
Cc1ccc(S(=O)(=O)N2CCOCC2)cc1C(=O)Nc1ccccc1N1CCCC1	inactive
CCOCCCNC(=S)N1CCC(NC(=O)C2CCCCC2)CC1	inactive

Structure (SMILES)	B-score
O=C(O)C1CCN1C1CCCCC1 (stereo unspecified)	-6.61 (active)
Cc1ccccc1-n1c(SCC(=O)NCc2cccs2)nnc1-c1ccncc1	-9.87 (active)
C=CCOc1cccc(C2C(C(=O)c3ccc(C)o3)=C(O)C(=O)N2c2nnc(C)s2)c1 (stereo unspecified)	inactive
COc1ccc(Nc2nc(-c3cccnc3)nc3ccccc23)cn1	-6.47 (active)
O=C(O)CC1(CC(=O)Nc2cccc(C(F)(F)F)c2)CCCC1	inactive
COc1cc(C(=O)Nc2oc(-c3ccccc3)c(-c3ccccc3)c2C#N)cc(OC)c1OC	inactive
CC(C)[C@H](NC(=O)OCc1ccccc1)C(=O)OCc1ccccc1	inactive
CCNC(=O)N1CCCC(C(=O)c2ccc(-c3ccccc3)cc2)C1 (stereo unspecified)	inactive
Cc1ccc(C(=O)NC(=S)NCc2cccnc2)cc1	inactive
CCOc1cc(C(=O)N(Cc2ccccc2)c2ccc(C)cc2)ccc1OCC(=O)N1CCOCC1	inactive
CCCCC(=O)NNC(=S)NC(=O)C(c1ccccc1)c1ccccc1	-5.16 (active)
O=P(c1cccs1)(c1cccs1)c1cccs1	inactive
Cc1cc(=O)[nH]c(SCC(=O)Nc2ccc(Br)cc2)n1	inactive
Cc1ccc(CNC(=O)c2cccnc2Cl)cc1	inactive
CCOC(=O)c1cc(NC(=O)SCC(=O)O)c(C)nc1C	inactive
O=C(C(Cl)Cl)N1CCN(c2ccccn2)CC1	inactive
O=C(CCl)N(Cc1cccc([N+](=O)[O-])c1)c1cccc(Cl)c1	inactive
Cc1cccc(Oc2c([N+](=O)[O-])c(=O)n(C)c3ccccc23)c1	inactive
O=[N+]([O-])c1ccc(NS(=O)(=O)c2ccccc2)c(Cl)c1	inactive
